Data taken from PubChem BioAssay (EPA / NIEHS).
Results filed as inconclusive are left out. Activity calls are given as the source filed them. Rule for the calls, unless noted: active = hit-call score of the fitted dose curve at least 0.9, where 1 is the maximum; inconclusive = response in the unintended direction; inactive = score below 0.9.

Experiments:
[1] = molecular target: Cellular tumor antigen p53 (Homo sapiens) (UniProt P04637); assay: TOX21_p53_BLA_p2_ratio: Tox21 HCT-116 p53 Agonism Beta-lactamase Assay, Ratio, Phase 2 (AID 2283592)
Method in brief: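 In this cell-based reporter format, HCT116 cells were dosed with chemicals delivered from DMSO by 217-fold dilution and incubated 16 h at 37C. Emission at 460 and 530 nm after 2 h CCF4-AM loading provided the ratio, fitted upward versus DMSO.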

[2] = TOX21_p53_BLA_p3_viability: Viability Assessment in the Tox21 HCT-116 p53 Agonism Beta-lactamase Assay, Phase 3 (AID 2283593);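 note: cells exposed to compound for 16 h before reading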
Method in brief: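 HCT116 cells, 4000/well, dosed 5 h after plating by pin transfer (217-fold dilution from DMSO stock) and incubated 16 h at 37C, 5% CO2. Viability read as ATP luminescence with CellTiter-Glo after 30 min at room temperature.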

[3] = molecular target: Cellular tumor antigen p53 (Homo sapiens) (UniProt P04637); assay: TOX21_p53_BLA_p3_ratio: Tox21 HCT-116 p53 Agonism Beta-lactamase Assay, Ratio, Phase 3 (AID 2283596)
Method in brief: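 HCT116 p53-bla cells (4000/well) given compound in DMSO (217-fold dilution) after 5 h, incubated 16 h at 37C. CCF4-AM substrate 2 h at room temperature; 460/530 nm emission ratio, gain fitted against DMSO.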

[4] = molecular target: Cellular tumor antigen p53 (Homo sapiens) (UniProt P04637); assay: TOX21_p53_BLA_p5_ratio: Tox21 HCT-116 p53 Agonism Beta-lactamase Assay, Ratio, Phase 5 (AID 2283599)
Method in brief: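 HCT-116 p53-bla cells (4000/well) plated 5 h, dosed with compound (217-fold DMSO dilution) for 16 h at 37 C; CCF4-AM substrate 2 h at room temperature. Activity is the 460/530 nm emission ratio (405 nm excitation), fitted in gain-of-signal direction versus DMSO.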

[5] = molecular target: Cellular tumor antigen p53 (Homo sapiens) (UniProt P04637); assay: TOX21_p53_BLA_p4_ratio: Tox21 HCT-116 p53 Agonism Beta-lactamase Assay, Ratio, Phase 4 (AID 2283601)
Method in brief: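 HCT-116 p53 beta-lactamase reporter cells (4000/well) preincubated 5 h, then compound (217-fold dilution of DMSO stock) for 16 h at 37C. CCF4-AM substrate added 2 h at room temperature; 460/530 nm emission ratio fitted upward versus DMSO.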

[6] = TOX21_p53_BLA_p4_viability: Viability Assessment in the Tox21 HCT-116 p53 Agonism Beta-lactamase Assay, Phase 4 (AID 2283597);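 note: hits lower the luminescence signal meaning cytotoxicity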
Method in brief: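 We seeded HCT116 p53 reporter cells at 4000/well and waited 5 h. We then added compounds in DMSO at a 217-fold dilution and incubated for 16 h. Viability was read as CellTiter-Glo luminescence after 30 min at RT.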

PGR (gene 5241) [7] = molecular target: PGR (gene 5241) (UniProt P06401); assay: TOX21_PR_BLA_Followup_Agonist_ratio: Tox21 HEK293 Progesterone Receptor (PR) Agonism Beta-lactamase Follow-Up Assay, Ratio (AID 2283933)
Method in brief: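 PR-UAS-bla HEK293T cells (GAL4-UAS beta-lactamase reporter) in medium with 2% charcoal-stripped FBS received compounds after 6 hr at 37C, then incubated 16 hr. LiveBLAzer FRET substrate added, 2 hr room temperature; cleaved/uncleaved (ch2/ch1) ratio fitted upward versus DMSO.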

PGR (gene 5241) [8] = molecular target: PGR (gene 5241) (UniProt P06401); assay: TOX21_PR_BLA_Followup_Antagonist_ratio: Tox21 HEK293 Progesterone Receptor (PR) Antagonism Beta-lactamase Follow-Up Assay, Ratio (AID 2283934)
Method in brief: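 PR-UAS-bla HEK293T cells in medium with 2% charcoal-stripped FBS were treated with compounds plus 1 nM (final) promegestone (R5020) for 16 hr at 37C. LiveBLAzer B/G FRET substrate was then added for 2 h at room temperature; signal is cleaved/uncleaved substrate ratio versus DMSO.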

[9] = TOX21_PR_BLA_Followup_Agonist_viability: Viability Assessment in the Tox21 HEK293 Progesterone Receptor (PR) Agonism Beta-lactamase Follow-Up Assay (AID 2283935);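 note: signal loss means lower viability so actives are cytotoxic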
Method in brief: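 PR-UAS-bla HEK293T cells in 2% charcoal-stripped FBS medium, compound added after 6 hr plating, 16 hr at 37C/5% CO2. After bla FRET read, CellTiter-Glo added; luminescence read after 30 min at room temperature; signal loss marks cytotoxicity.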

[10] = TOX21_PR_BLA_Followup_Antagonist_viability: Viability Assessment in the Tox21 HEK293 Progesterone Receptor (PR) Antagonism Beta-lactamase Follow-Up Assay (AID 2283936);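 note: hits lower the luminescence signal meaning cytotoxicity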
Method in brief: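 PR-UAS-bla HEK293T cells (3,000/well, 2% charcoal-stripped FBS) given compound plus R5020 agonist, 16 h at 37C. CellTiter-Glo added after bla read, 30 min at room temperature; luminescence loss indicates cytotoxicity.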

PGR (gene 5241) [11] = molecular target: PGR (gene 5241) (UniProt P06401); assay: TOX21_PR_LUC_Followup_Agonist: Tox21 HEK293 Progesterone Receptor (PR) Agonism Luciferase Follow-Up Assay (AID 2283937; active = hit-call score of the fitted dose curve at least 0.9, where 1 is the maximum; inactive = score below 0.9)
Method in brief: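 HEK293-PR-A-luc cells, pre-cultured 5 days in medium with 10% charcoal-stripped FBS, were seeded at 3,000 cells/well, rested 5 h at 37C, then exposed to compounds 16 h at 37C; luciferase read by ONE-Glo luminescence after 30 min.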

PGR (gene 5241) [12] = molecular target: PGR (gene 5241) (UniProt P06401); assay: TOX21_PR_LUC_Followup_Antagonist: Tox21 HEK293 Progesterone Receptor (PR) Antagonism Luciferase Follow-Up Assay (AID 2283938);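 note: curve fitted upward as signal gain over DMSO baseline despite antagonist label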
Method in brief: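 Luminescence from ONE-Glo reagent, measured after 30 min at room temperature, served as readout. Cells (HEK293 carrying PR-A-luc) had been treated 16 h at 37C with DMSO-dissolved compounds. Activity was fitted against DMSO controls.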

[13] = TOX21_PR_LUC_Followup_Agonist_viability: Viability Assessment in the Tox21 HEK293 Progesterone Receptor (PR) Agonism Luciferase Follow-Up Assay (AID 2283941);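 note: loss of signal means cytotoxicity so actives lower viability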
Method in brief: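 HEK293-PR-A-luc cells, pre-cultured 5 days in 10% charcoal-stripped FBS, were seeded at 3,000 cells/well, rested 5 h at 37C, then given compound in DMSO for 16 h at 37C. Cellular ATP was read by CellTiter-Glo luminescence; signal loss indicates cytotoxicity.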

Measured: AC50

Chain of PGR (gene 5241) (P06401 whole entry, looked up, the tested form may be a part): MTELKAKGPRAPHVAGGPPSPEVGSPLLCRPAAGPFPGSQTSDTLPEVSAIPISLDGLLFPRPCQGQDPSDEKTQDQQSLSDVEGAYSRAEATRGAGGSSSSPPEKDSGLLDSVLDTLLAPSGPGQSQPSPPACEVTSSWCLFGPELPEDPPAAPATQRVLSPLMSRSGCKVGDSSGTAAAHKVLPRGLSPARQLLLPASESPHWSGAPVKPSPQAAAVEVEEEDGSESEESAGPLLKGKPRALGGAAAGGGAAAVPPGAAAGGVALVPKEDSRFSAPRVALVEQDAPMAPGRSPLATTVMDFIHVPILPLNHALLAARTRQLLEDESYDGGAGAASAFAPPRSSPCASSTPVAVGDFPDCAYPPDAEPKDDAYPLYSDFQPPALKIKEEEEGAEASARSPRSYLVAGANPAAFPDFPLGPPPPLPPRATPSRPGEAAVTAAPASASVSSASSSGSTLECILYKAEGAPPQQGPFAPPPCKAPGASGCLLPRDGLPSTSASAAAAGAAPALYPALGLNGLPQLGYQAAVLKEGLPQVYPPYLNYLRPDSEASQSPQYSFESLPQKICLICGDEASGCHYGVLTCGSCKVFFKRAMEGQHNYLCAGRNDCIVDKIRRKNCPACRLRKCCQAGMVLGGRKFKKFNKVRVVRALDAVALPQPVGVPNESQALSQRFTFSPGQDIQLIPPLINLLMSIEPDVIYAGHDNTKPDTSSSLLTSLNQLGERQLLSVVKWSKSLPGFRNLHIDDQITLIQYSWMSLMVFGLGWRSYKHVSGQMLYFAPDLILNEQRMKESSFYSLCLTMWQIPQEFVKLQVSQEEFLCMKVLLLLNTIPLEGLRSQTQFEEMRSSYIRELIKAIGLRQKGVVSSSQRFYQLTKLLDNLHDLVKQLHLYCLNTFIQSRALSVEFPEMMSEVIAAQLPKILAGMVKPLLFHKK
Chain of Cellular tumor antigen p53 (Homo sapiens) (P04637 whole entry, looked up): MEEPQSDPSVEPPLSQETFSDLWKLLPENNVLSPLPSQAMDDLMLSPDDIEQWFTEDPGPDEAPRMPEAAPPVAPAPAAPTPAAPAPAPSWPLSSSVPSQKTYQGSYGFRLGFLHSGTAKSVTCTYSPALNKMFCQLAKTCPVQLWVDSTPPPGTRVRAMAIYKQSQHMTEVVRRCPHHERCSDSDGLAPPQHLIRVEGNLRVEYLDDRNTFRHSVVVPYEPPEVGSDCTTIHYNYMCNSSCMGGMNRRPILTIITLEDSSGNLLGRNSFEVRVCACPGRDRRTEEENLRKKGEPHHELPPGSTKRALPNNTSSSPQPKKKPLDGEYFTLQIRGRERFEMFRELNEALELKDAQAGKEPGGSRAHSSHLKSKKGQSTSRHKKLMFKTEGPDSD

Cc1c(Cl)c(=O)oc2cc(OP(=O)(OCCCl)OCCCl)ccc12
inactive: [1] | [2] | [3] | [4] | [5]

CCCCCCCCCCOC(=O)c1ccccc1C(=O)OCCCCCCCCCC
inactive: [1] | [2] | [3] | [4]

Cn1cc(C2=C(c3cn(C4CCN(Cc5ccccn5)CC4)c4ccccc34)C(=O)NC2=O)c2ccccc21
inactive: [1] | [2] | [4] | [5]
active: [3] 12 µM

O=C1C(Cl)C(CCl)CN1c1cccc(C(F)(F)F)c1 (configuration not stated)
inactive: all assays above
